Measurements: the supplement of paper PMC10338343
± gives the standard deviation.

system: MILI (PIWIL2) piRISC loaded with L1MC piRNA (26 nt); test: pre-steady-state target cleavage rate (min^-1); guide: L1MC piRNA 5'p-UAACUAAAUACUAUGCAAGCUGUAGG; MIWI and MILI are mouse PIWI proteins and EfPiwi is from a freshwater sponge; tags in brackets are library labels; higher = faster piRNA-guided slicing of the target; settings: auxiliary factor: none (no GTSF1)
Procedure, shortened: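 Active affinity-purified piRISC (1 nM) loaded with one synthetic guide was mixed with a transcribed, DNA-blocked target RNA library (0.1 nM), with or without 500 nM GTSF1 partner protein, in HEPES–potassium acetate buffer at 33 °C for 0–8 or 0–960 min. Uncleaved targets were sequenced, normalised to depth and to weakly complementary targets, and pooled across three trials, with k3 capped at 0.0001 min^-1. The pre-steady-state cleavage rate was determined with a burst-and-steady-state fit.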

Row | Sequence | pre-steady-state target cleavage rate
1 | UCCUGGAUGUCGAACCAUAGUCAUUUAGUUA | < 0.0001
2 | UCCUGGAUGUCCUUGCAAAGAAUUUAGUUA | 0.00283 ± 0.0026
3 | UCCUGGAUGUCGAACGUAUGUGUUUAGUUA | < 0.0001
4 | UCCUGGAUGUCGAAGCAUAGUAUUAUCUUA | < 0.0001
5 | UCCUGGAUGAGCUUGCAUAGAUAUUACAAA | < 0.0001
